Data: PubChem BioAssay (Tox21)
Where “and” joins values, the source holds several entries; their conditions need not be identical. Equal entries are not always repeated. Results filed as inconclusive are left out. A structure can be active in one record and inactive in another. Calls of active or inactive are those of the source. Unless noted, the call rests on the fitted dose curve; in most records, active means well fitted curve in the direction sought with a large enough effect in the repeat runs; inconclusive means weak or mixed curves; inactive means no such curve, though single readings can be large; an effect the other way counts as inactive or inconclusive.

Experiments:
[1] = Caspase-3/7 induction in HepG2 cells by small molecules, qHTS assay (AID 1346978); further: nearly all actives have a fitted effect of over 15% in size
Procedure, shortened: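 Wild-type HepG2 cells, 2,000/well, settled 5 hr at 37 C and 5% CO2, then compound-treated for 17 hr; caspase-3/7 activity read by luminescent Caspase-Glo 3/7 after 30 min at room temperature.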

[2] = Caspase-3/7 induction in CHO-K1 cells by small molecules, qHTS cell viability counter screen (AID 1346979); further: nearly all actives have a fitted effect of over 35% in size; further: potency means the concentration at half of the fitted maximal effect
Procedure, shortened: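 In the same wells as the caspase read, viability of compound-treated wild-type CHO-K1 cells was assessed using CellTiter-Fluor, added after 16hr at 37C and measured by fluorescence following 1hr further incubation.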

[3] = Caspase-3/7 induction in CHO-K1 cells by small molecules, qHTS assay (AID 1346980); further: nearly all actives have a fitted effect of over 15% in size
Procedure, shortened: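 Wild-type CHO-K1 cells exposed to compounds for 17hr at 37 C, 5% CO2. Caspase-3/7 activity then measured by Caspase-Glo 3/7 luminescence after 30min at room temperature.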

[4] = Caspase-3/7 induction in HepG2 cells by small molecules, qHTS cell viability counter screen (AID 1346981); further: series mostly up to about 92 µM; nearly all actives have a fitted effect of over 30% in size
Procedure, shortened: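 CellTiter-Fluor fluorescence measured viability in the same wells used for Caspase-Glo 3/7. HepG2 (wild type) at 2,000 cells/well were pre-incubated 5 hr, dosed, and given reagent at 16 hr, with 1 hr further at 37C.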

[5] = target: Nuclear receptor subfamily 1 group I member 2 (Homo sapiens) (UniProt O75469); test: Human pregnane X receptor (PXR) small molecule agonists, qHTS assay (AID 1346982); further: nearly all actives have a fitted effect of over 35% in size; further: potency means the concentration at half of the fitted maximal effect
Nuclear receptor subfamily 1 group I member 2 (Homo sapiens), sequence (O75469 whole entry, looked up): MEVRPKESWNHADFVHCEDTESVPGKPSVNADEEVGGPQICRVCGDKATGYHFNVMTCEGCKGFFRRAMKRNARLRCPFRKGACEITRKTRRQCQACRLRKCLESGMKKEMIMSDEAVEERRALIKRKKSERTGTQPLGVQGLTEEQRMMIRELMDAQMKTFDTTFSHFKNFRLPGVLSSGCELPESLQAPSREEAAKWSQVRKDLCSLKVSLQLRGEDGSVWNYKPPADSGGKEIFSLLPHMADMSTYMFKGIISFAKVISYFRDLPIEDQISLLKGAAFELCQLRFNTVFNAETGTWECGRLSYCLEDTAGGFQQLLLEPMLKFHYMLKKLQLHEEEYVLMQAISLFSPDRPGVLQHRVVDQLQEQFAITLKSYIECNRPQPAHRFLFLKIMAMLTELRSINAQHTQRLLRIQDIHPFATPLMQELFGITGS
Procedure, shortened: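 Agonist mode: luminescence from ONE-Glo after 24 h compound exposure at 37C in HepG2 cells carrying hPXR-responsive CYP3A4 luciferase, plated in charcoal-stripped serum medium 5 h beforehand.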

[6] = target: Acetylcholinesterase (Homo sapiens) (UniProt P22303); test: Acetylcholinesterase (AChE) small molecule antagonists: colormetric cell-based qHTS assay (AID 1347395; calls by dose curve; further: nearly all actives have a fitted effect of over 30% in size; further: potency means the concentration at half of the fitted maximal effect)
Acetylcholinesterase (Homo sapiens), sequence (P22303 whole entry, looked up): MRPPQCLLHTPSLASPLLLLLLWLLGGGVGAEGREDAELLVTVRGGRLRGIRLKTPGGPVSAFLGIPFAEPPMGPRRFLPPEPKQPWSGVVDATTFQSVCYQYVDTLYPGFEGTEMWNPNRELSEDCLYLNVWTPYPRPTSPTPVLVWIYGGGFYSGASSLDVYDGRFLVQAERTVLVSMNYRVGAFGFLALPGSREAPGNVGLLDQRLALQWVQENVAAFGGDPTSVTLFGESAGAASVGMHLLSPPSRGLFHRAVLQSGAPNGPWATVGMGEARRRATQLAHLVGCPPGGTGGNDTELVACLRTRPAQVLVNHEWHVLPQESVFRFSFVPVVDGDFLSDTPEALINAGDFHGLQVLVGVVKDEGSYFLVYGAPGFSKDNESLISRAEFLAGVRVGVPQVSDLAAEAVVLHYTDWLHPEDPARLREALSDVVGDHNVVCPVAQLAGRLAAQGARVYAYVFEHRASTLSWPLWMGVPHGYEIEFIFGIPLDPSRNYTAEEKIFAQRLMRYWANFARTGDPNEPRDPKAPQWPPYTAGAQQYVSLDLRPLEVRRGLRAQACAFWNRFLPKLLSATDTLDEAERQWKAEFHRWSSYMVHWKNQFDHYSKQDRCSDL
Procedure, shortened: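 Endogenous AChE of human neuroblastoma SH-SY5Y cells was measured with an Ellman-type DTNB/acetylthiocholine mix. Compound pretreatment lasted 30 min at 37 C; substrate reaction ran 90 min at 37 C.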

[7] = target: Acetylcholinesterase (Homo sapiens) (UniProt P22303); test: Acetylcholinesterase (AChE) small molecule antagonists: enzyme-based qHTS assay (AID 1347397; calls by dose curve; further: nearly all actives have a fitted effect of over 55% in size; further: potency means the concentration at half of the fitted maximal effect); details: Potency: AChE enzyme activity inhibition
Procedure, shortened: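 Colorimetric DTNB read-out of thiocholine released from acetylthiocholine by recombinant human AChE (50 mU/mL as dispensed). Compounds were preincubated 30 min at RT before substrate/DTNB addition, with a 10 min RT reaction.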

[8] = target: Cytochrome P450 2D6 (Homo sapiens) (UniProt P10635); test: Cytochrome P450 Family 2 Subfamily D Member 6 (CYP2D6) small molecule antagonists: luciferase reporter qHTS assay (AID 1671196); further: nearly all actives have a fitted effect of over 50% in size; further: potency means the concentration at half of the fitted maximal effect
Cytochrome P450 2D6 (Homo sapiens), sequence (P10635 whole entry, looked up): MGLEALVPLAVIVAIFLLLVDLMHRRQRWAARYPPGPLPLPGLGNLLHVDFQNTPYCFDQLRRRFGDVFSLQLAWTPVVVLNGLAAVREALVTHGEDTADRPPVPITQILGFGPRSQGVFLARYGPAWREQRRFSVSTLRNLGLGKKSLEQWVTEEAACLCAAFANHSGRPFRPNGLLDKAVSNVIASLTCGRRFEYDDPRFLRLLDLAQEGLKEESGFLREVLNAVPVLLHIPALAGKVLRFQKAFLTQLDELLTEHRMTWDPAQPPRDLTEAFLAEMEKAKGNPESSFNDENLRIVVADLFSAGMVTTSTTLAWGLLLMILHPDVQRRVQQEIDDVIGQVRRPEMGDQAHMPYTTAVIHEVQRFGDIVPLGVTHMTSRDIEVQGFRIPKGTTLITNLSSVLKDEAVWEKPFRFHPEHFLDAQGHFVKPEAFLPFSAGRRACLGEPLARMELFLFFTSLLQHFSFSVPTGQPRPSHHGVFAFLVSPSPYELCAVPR
Procedure, shortened: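 CYP2D6 activity was followed as luminescence from its luciferin product after a 1 h NADPH-driven reaction at room temperature. Enzyme-substrate mix and compound were pre-incubated for 10 min, and the signal was read 20 min after adding detection reagent.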

[9] = target: Cytochrome P450 2C19 (Homo sapiens) (UniProt P33261); test: Cytochrome P450 Family 2 Subfamily C Member 19 (CYP2C19) small molecule antagonists: luciferase reporter qHTS assay (AID 1671197); further: nearly all actives have a fitted effect of over 65% in size; further: potency means the concentration at half of the fitted maximal effect
Cytochrome P450 2C19 (Homo sapiens), sequence (P33261 whole entry, looked up): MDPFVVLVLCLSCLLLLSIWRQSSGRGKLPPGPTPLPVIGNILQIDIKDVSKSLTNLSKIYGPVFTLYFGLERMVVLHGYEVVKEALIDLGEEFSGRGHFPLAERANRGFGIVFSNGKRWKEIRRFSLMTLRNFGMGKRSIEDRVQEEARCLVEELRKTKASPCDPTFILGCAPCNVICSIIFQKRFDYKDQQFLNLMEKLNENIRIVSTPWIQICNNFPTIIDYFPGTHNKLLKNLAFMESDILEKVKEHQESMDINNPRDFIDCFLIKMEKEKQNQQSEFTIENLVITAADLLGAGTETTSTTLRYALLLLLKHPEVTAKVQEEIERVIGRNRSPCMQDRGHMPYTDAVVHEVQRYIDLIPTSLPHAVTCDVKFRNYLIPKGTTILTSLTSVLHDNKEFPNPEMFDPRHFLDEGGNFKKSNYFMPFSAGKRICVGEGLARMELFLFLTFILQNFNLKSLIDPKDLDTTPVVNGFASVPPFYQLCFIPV
Procedure, shortened: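 P450-Glo CYP2C19 system: enzyme-substrate mix with compound 10 min at room temperature, then NADPH regeneration solution, 1 h at 37C. Proluciferin-to-luciferin conversion detected by luminescence after 20 min with detection reagent; ketoconazole as positive control.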

[10] = target: Cytochrome P450 2C9 (Homo sapiens) (UniProt P11712); test: Cytochrome P450 Family 2 Subfamily C Member 9 (CYP2C9) small molecule antagonists: luciferase reporter qHTS assay (AID 1671198); further: nearly all actives have a fitted effect of over 50% in size; further: potency means the concentration at half of the fitted maximal effect
Cytochrome P450 2C9 (Homo sapiens), sequence (P11712 whole entry, looked up): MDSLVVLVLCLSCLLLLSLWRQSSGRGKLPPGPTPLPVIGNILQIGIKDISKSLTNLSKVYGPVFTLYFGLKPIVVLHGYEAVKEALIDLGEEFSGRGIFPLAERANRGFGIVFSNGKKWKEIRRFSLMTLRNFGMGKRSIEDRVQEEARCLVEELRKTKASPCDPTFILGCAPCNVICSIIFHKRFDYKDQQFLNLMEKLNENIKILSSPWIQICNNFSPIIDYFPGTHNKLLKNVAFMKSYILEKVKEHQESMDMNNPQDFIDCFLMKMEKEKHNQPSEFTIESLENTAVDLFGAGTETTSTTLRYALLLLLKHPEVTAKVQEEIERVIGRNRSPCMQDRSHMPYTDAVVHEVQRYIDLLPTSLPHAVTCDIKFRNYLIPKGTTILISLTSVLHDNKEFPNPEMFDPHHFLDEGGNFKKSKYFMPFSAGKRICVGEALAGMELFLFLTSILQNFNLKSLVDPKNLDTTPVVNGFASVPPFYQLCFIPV
Procedure, shortened: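 P450-Glo proluciferin substrate with CYP2C9 enzyme; 10 min RT preincubation, then NADPH regeneration 1 h at 37C; luciferin detection reagent 20 min RT, luminescence in relative luminescence units.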

[11] = target: Cytochrome P450 1A2 (Homo sapiens) (UniProt P05177); test: Cytochrome P450 Family 1 Subfamily A Member 2 (CYP1A2) small molecule antagonists: luciferase reporter qHTS assay (AID 1671199); further: nearly all actives have a fitted effect of over 50% in size; further: potency means the concentration at half of the fitted maximal effect
Cytochrome P450 1A2 (Homo sapiens), sequence (P05177 whole entry, looked up): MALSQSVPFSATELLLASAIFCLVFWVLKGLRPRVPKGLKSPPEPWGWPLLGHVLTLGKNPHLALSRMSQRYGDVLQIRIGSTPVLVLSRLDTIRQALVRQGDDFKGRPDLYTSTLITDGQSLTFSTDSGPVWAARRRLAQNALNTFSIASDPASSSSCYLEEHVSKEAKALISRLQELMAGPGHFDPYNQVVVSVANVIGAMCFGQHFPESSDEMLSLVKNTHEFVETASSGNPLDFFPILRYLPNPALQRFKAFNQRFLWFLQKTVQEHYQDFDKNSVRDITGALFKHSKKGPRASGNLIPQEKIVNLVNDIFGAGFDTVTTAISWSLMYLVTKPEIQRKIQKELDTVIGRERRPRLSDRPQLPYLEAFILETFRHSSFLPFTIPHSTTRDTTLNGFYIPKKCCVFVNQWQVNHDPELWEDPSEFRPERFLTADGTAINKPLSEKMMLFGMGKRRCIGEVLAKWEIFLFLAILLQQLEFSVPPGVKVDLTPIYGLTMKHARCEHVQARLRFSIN
Procedure, shortened: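 Luminescence from luciferin formed by CYP1A2 from a proluciferin substrate, read 20 min after detection reagent. Compound was pre-incubated 10 min with enzyme-substrate, and reaction started with NADPH regeneration solution for 1 h at room temperature; furafylline control.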

[12] = target: Voltage-gated inwardly rectifying potassium channel KCNH2 (Homo sapiens) (UniProt Q12809); test: Human Ether-a-go-go-Related Gene (hERG) channel small molecule antagonists: fluorescence cell-based qHTS assay (AID 1671200);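 further: hERG-expressing U2OS cells given a thallium stimulus after FluxOR II dye loading; series mostly up to about 77 µM; nearly all actives have a fitted effect of over 50% in size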
Procedure, shortened: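 Quantitative HTS in hERG-U2OS cells: thallium entry through the channel reports activity, read as continuous 480/540 nm fluorescence over 2 min after stimulus addition.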

[13] = target: Cytochrome P450 3A4 (Homo sapiens) (UniProt P08684); test: Cytochrome P450 Family 3 Subfamily A Member 4 (CYP3A4) small molecule antagonists: luciferase reporter qHTS assay (AID 1671201)
Cytochrome P450 3A4 (Homo sapiens), sequence (P08684 whole entry, looked up): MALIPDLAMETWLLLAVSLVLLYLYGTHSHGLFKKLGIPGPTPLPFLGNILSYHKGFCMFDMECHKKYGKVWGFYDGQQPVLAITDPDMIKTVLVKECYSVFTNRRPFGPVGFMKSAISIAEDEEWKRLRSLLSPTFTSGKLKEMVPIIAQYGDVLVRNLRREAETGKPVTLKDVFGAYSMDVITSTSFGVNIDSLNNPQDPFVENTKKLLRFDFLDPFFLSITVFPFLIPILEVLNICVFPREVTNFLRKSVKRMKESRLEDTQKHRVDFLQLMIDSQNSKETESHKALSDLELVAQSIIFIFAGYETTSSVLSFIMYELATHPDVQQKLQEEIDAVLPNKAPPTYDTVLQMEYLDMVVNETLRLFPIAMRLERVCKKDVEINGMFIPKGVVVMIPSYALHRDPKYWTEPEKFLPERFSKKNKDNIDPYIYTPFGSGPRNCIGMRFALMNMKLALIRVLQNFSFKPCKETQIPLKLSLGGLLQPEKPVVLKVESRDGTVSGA
Procedure, shortened: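 Inhibition of CYP3A4 is measured as loss of light: the enzyme converts a proluciferin substrate to luciferin, detected luminescently. Reaction ran 1 h at room temperature with NADPH regeneration after a 10 min compound preincubation.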

[14] = target: Acetylcholinesterase (Homo sapiens) (UniProt P22303); test: Acetylcholinesterase (AChE) small molecule antagonists: enzyme-based qHTS assay with human liver microsomes (AID 1347399; calls by dose curve; further: nearly all actives have a fitted effect of over 60% in size); details: Potency: qHTS inhibition
Procedure, shortened: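 Recombinant human AChE (50 mU/mL in the enzyme mix) and human liver microsomes (0.25 mg/mL final) were preincubated with compound and NADPH (0.25 mg/mL final) for 30 min at 37 C. Acetylthiocholine/DTNB was then added; thiocholine was read colorimetrically after 10 min at room temperature.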

[15] = target: Nuclear receptor subfamily 1 group I member 2 (Rattus norvegicus) (UniProt Q9R1A7); test: Rat pregnane X receptor (rPXR) activation by small molecules, qHTS assay (AID 1346983); details: rPXR luciferase reporter cells, One-Glo luminescence, 24 h; stronger effect = higher value; further: nearly all actives have a fitted effect of over 20% in size
Nuclear receptor subfamily 1 group I member 2 (Rattus norvegicus), sequence (Q9R1A7 whole entry, looked up): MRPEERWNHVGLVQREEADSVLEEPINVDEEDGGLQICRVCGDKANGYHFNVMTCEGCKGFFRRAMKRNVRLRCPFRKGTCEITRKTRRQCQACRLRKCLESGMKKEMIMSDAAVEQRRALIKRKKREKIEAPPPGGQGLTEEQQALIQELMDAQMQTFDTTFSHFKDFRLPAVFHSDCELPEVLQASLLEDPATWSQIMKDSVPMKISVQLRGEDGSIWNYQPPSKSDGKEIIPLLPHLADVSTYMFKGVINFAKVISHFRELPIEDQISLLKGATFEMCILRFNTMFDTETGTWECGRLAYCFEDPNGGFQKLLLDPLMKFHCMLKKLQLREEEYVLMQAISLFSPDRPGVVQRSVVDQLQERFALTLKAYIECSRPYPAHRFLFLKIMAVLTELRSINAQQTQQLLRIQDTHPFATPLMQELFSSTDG
Procedure, shortened: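 Cell-based rPXR activation assay: rPXR cells, 2,000 per well, rested 5hr at 37 C, then exposed to compounds in DMSO for 24 hr at 37 C. Luciferase activity read by One-Glo luminescence after 30 min at room temperature.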

[16] = target: Acetylcholinesterase (Homo sapiens) (UniProt P22303); test: Acetylcholinesterase (AChE) small molecule antagonists: fluorescence cell-based qHTS assay (AID 1347398; calls by dose curve; further: nearly all actives have a fitted effect of over 50% in size; further: potency means the concentration at half of the fitted maximal effect); details: Potency: AChE activity
Procedure, shortened: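 SH-SY5Y, 2,000 cells/well, attached overnight; cmpd 30 min 37 C; acetylthiocholine/Thiolite Green cocktail 40 min RT; fluorescence Ex/Em 490/520 nm.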

[17] = target: Nuclear receptor subfamily 1 group I member 2 (Homo sapiens) (UniProt O75469); test: CYP3A4 induction through human pregnane X receptor (PXR) by small molecules, qHTS assay (AID 1346984); further: nearly all actives have a fitted effect of over 40% in size
Procedure, shortened: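 Read-out is luminescence after One-Glo addition, following a 3 hr, 37C incubation with Luciferin-IPA CYP3A4 substrate (3uM final). Before that, compounds were on DPX-2 cells (HepG2 co-transfected with PXR element plus CYP3A4-promoter luciferase) for 24 hr at 37C.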

[18] = target: Nuclear receptor subfamily 1 group I member 2 (Homo sapiens) (UniProt O75469); test: Human pregnane X receptor (PXR) activation by small molecules, qHTS assay (AID 1346985); further: nearly all actives have a fitted effect of over 40% in size
Procedure, shortened: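 DPX-2 cells (HepG2 co-transfected with a PXR response element and a CYP3A4-promoter luciferase construct) were seeded at 2,000 per well, rested 5 hr at 37C, then exposed to DMSO-dissolved compounds for 24 hr. Activation was read as luciferase luminescence.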
On the % scale 0 is the no-effect control and ±100 the full control effect.

CCN(CC)N=O
inactive: Potency [1] | Potency [2] | Potency [3] | Potency [4] | Potency [5] | Potency [6] | Potency [7] | Potency [8] | Potency [10] | Potency [11] | Potency [12] | Potency [13]
active: Potency [9] 22.6 µM

CCc1cccc(CC)c1N(COC)C(=O)CCl
active: Potency [2] 16.7 µM | Potency [5] 10.5 µM and 1.37 µM | Potency [9] 9.71 µM and 71 µM | Potency [10] 30.7 µM and 39.9 µM
inactive: Potency [1] | Potency [3] | Potency [4] | Potency [6] | Potency [7] | Potency [14] | Potency [8] | Potency [11] | Potency [12]

C#C[C@]1(O)CC[C@H]2[C@@H]3CCC4=CC(=O)CC[C@]4(C)[C@H]3CC[C@@]21C
inactive: Potency [1] | Potency [2] | Potency [3] | Potency [4] | max activation [15] 11.6% | Potency [6] | Potency [7] | Potency [16] | Potency [14] | Potency [8] | Potency [13]
active: Potency [9] 6.33 µM and 1.38 µM

CC(C)=CC1C(C(=O)OCc2coc(Cc3ccccc3)c2)C1(C)C (configuration not stated)
active: Potency [5] 24.3 µM | Potency [9] 8.95 µM and 6.32 µM | Potency [10] 7.98 µM and 3.55 µM | Potency [11] 28.2 µM
inactive: Potency [1] | Potency [2] | Potency [3] | Potency [4] | Potency [6] | Potency [7] | Potency [14] | Potency [8] | Potency [12]

O=P(O)(O)CCCl
active: Potency [6] 40.7 µM and 39.8 µM
inactive: Potency [1] | Potency [2] | Potency [3] | Potency [4] | Potency [5] | Potency [7] | Potency [16] | Potency [14] | Potency [8] | Potency [9] | Potency [10] | Potency [11] | Potency [12] | Potency [13]

O=Cc1ccco1
inactive: Potency [1] | Potency [2] | Potency [3] | Potency [4] | Potency [5] | max activation [15] -0.979% | outcome [17] | outcome [18] | Potency [6] | Potency [7] | Potency [16] | Potency [14] | Potency [8] | Potency [9] | Potency [10] | Potency [11] | Potency [12] | Potency [13]

Clc1nc(Cl)nc(Cl)n1
inactive: Potency [1] | Potency [2] | Potency [3] | Potency [4] | Potency [5] | Potency [6] | Potency [7] | Potency [16] | Potency [8] | Potency [9] | Potency [10] | Potency [11] | Potency [12] | Potency [13]

CCCCN(CCCC)N=O
inactive: Potency [1] | Potency [2] | Potency [3] | Potency [4] | Potency [5] | Potency [6] | Potency [14] | Potency [8] | Potency [10] | Potency [11] | Potency [12] | Potency [13]
12.1 µM (active) and inactive: Potency [16]
34.1 µM (active) and inactive: Potency [7]
60.7 µM (active) and inactive: Potency [9]

NCc1cccnc1
inactive: Potency [1] | Potency [2] | Potency [3] | Potency [4] | max activation [15] -2.22% | outcome [17] | outcome [18] | Potency [6] | Potency [7] | Potency [14] | Potency [8] | Potency [10] | Potency [11] | Potency [12] | Potency [13]
28.3 µM (active) and inactive: Potency [9]

c1ccc(N=Nc2ccccc2)cc1
active: Potency [11] 25.7 µM and 10 µM
inactive: Potency [1] | Potency [2] | Potency [3] | Potency [4] | Potency [5] | Potency [6] | Potency [7] | Potency [9] | Potency [10] | Potency [12] | Potency [13]
14.4 µM (active) and inactive: Potency [8]

C[C@]12CCC(=O)C(O)=C1CC[C@@H]1[C@@H]2CC[C@]2(C)C(=O)CC[C@@H]12
inactive: Potency [1] | Potency [2] | Potency [3] | Potency [4] | max activation [15] -2.61% | outcome [17] | outcome [18] | Potency [6] | Potency [7] | Potency [11] | Potency [12]
active: Potency [8] 31.7 µM | Potency [9] 20 µM

O=C(NC(=O)c1c(F)cccc1F)Nc1ccc(Cl)cc1
active: Potency [11] 35.6 µM
2.44 µM (active) and inactive: Potency [5]
inactive: Potency [1] | Potency [2] | Potency [3] | Potency [4] | Potency [6] | Potency [7] | Potency [14] | Potency [8] | Potency [9] | Potency [10] | Potency [12] | Potency [13]

COc1ccc(C=O)cc1
inactive: Potency [1] | Potency [2] | Potency [3] | Potency [4] | Potency [5] | Potency [6] | Potency [7] | Potency [8] | Potency [9] | Potency [10] | Potency [11] | Potency [12] | Potency [13]
